Measured values: PubChem BioAssay
Activity calls are given as the source filed them. Unless noted, the rule behind the calls is not given here.

Legend:
[1] = anti-His antibody binders, primary screen, artefact control for SMM control protein annotation, biochemical, small-molecule microarray, 635 nm fluorescence (AID 1128); conditions: anti-His Alexa647 antibody binding, higher = more signal;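 note: score merges feature fluorescence with signal-to-noise for each printed compound spot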
[2] = test system: Human papillomavirus type 1a E7 protein (residues 1-88); test: HPV1a E7 small-molecule binders, primary screen, biochemical, small-molecule microarray, residues 1-88, 635 nm (AID 1129); conditions: small-molecule microarray binding, fluorescence 635 nm; higher = more signal
[3] = biological target: Focal adhesion kinase 1 (Homo sapiens) (UniProt Q05397); test: small-molecule microarray binders of FAK, primary screen, biochemical, 635/667 nm fluorescence, BSA, DTT (AID 1130); conditions: PTK2 binding, 635 nm fluorescence, higher = more signal;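 note: composite of spot emission at 667 nm and signal to noise over triplicate slides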
Chain of Focal adhesion kinase 1 (Homo sapiens) (Q05397 whole entry, looked up): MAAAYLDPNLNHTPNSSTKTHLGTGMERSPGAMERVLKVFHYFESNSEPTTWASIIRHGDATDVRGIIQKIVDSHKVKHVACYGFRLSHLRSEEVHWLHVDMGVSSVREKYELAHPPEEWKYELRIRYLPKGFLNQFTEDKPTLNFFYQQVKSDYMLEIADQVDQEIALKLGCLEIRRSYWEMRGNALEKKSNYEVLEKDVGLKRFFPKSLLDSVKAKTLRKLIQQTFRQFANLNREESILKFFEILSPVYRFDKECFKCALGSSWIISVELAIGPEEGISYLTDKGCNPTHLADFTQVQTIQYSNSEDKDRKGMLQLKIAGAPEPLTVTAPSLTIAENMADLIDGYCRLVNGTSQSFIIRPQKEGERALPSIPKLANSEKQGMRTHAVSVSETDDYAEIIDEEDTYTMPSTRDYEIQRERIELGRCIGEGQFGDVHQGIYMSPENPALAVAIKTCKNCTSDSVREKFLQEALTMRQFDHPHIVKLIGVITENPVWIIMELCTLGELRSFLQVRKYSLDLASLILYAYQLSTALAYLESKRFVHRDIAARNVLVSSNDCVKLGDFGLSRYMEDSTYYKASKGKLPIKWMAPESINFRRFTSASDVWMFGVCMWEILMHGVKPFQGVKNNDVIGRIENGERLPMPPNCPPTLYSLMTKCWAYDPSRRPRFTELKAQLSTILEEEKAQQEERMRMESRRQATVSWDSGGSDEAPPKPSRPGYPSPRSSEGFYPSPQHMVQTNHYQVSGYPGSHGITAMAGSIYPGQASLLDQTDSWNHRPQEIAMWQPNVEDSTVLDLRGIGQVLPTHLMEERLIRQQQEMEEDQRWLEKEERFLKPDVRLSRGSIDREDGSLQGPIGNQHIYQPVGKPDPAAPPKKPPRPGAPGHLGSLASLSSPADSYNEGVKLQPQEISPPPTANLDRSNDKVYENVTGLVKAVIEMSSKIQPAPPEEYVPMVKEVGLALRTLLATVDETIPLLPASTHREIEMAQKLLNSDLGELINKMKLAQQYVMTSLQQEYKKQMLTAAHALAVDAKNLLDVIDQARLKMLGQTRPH

[4] = test system: Fibrinogen (Alexa647-labelled); test: fibrinogen binders on compound microarrays, profiling panel, artefact control for SMM control-protein annotation, biochemical, small-molecule microarray, 635/667 nm fluorescence (AID 1131); conditions: fibrinogen-A647 binding fluorescence, higher = more signal;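 note: z-score merges 667 nm fluorescence with per-spot signal-to-noise over triplicate slides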
[5] = biological target: Follistatin (Homo sapiens) (UniProt P19883); test: follistatin binders on small-molecule microarrays, primary screen, biochemical, small-molecule microarray, 635/667 nm fluorescence (AID 1132); conditions: FST binding, 635 nm fluorescence, higher = more signal
Chain of Follistatin (Homo sapiens) (P19883 whole entry, looked up): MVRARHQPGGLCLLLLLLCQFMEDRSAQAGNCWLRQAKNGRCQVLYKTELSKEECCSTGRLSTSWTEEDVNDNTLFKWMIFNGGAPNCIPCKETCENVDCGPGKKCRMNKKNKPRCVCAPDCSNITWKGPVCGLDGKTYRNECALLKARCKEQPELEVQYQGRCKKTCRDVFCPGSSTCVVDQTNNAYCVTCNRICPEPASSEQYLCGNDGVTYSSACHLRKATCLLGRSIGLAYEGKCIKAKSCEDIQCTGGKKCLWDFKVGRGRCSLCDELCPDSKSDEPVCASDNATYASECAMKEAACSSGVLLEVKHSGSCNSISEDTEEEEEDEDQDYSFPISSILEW

[6] = biological target: Fibroblast growth factor 2 (Homo sapiens) (UniProt P09038); test: FGF2 binders on small-molecule microarrays, primary screen, biochemical, small-molecule microarray, 635/667 nm fluorescence (AID 1133); conditions: small-molecule microarray binding, FGF2, fluorescence 635/667; higher = more signal
Chain of Fibroblast growth factor 2 (Homo sapiens) (P09038 whole entry, looked up): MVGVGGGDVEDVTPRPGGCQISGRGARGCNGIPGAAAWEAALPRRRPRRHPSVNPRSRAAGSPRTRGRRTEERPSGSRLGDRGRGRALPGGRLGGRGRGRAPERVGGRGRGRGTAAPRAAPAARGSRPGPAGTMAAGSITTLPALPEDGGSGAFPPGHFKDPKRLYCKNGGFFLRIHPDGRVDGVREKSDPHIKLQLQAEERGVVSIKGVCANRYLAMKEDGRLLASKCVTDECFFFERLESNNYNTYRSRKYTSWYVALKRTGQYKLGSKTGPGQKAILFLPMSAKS

[7] = mitochondrial membrane potential change in A549 cells, profiling panel, cell-based, JC-1 fluorescence, basal, 24 h, 100 nL (AID 1138); conditions: higher = more signal;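 note: A549 lung adenocarcinoma cells under basal conditions with no added stimulus; test concentration not given here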
Lefty1 = Lefty1 binders on small-molecule microarrays, primary screen, biochemical, small-molecule microarray, 635/667 nm fluorescence (AID 1139); conditions: small-molecule microarray binding, fluorescence 635/667; higher = more signal
[8] = test system: wheat germ agglutinin (Triticum aestivum), Alexa647-labelled; test: wheat germ agglutinin binders on compound microarrays, profiling panel, artefact control for SMM control-protein annotation, biochemical, small-molecule microarray, 635/667 nm fluorescence (AID 1140); conditions: WGA-A647 binding, 635 nm fluorescence, higher = more signal;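 note: score merges 667 nm feature emission with signal to noise over triplicate slides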
[9] = biological target: Luciferin 4-monooxygenase (Photinus pyralis) (UniProt P08659); test: firefly luciferase enzyme inhibitors, primary screen, biochemical, luminescence, purified enzyme, 2006 set (AID 1141); conditions: SteadyGlo luminescence, 30 min, higher = more signal, called active from +8 up or from −8 down;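 note: cell-free assay with purified firefly luciferase at 100 ng per well in PBS; test concentration not given here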
Chain of Luciferin 4-monooxygenase (Photinus pyralis) (P08659 whole entry, looked up): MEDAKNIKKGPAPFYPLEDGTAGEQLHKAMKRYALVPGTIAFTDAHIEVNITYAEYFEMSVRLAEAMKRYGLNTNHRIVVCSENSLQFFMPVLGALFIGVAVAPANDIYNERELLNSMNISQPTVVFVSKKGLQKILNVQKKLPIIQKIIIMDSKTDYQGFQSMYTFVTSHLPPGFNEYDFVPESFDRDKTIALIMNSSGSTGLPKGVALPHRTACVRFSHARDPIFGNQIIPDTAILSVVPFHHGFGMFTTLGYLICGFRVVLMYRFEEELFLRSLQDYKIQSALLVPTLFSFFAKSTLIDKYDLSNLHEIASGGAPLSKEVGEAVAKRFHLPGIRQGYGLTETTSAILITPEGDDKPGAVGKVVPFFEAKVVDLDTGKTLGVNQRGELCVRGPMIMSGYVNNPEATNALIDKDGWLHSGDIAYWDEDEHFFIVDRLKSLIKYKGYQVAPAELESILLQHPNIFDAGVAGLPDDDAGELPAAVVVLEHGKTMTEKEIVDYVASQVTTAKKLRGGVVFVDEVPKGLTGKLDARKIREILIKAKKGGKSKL

[10] = test system: Wnt5a (protein binding on small-molecule microarray); test: Wnt5a binders on small-molecule microarray, primary screen, biophysical, 635/667 nm fluorescence (AID 1142); conditions: 635 nm fluorescence, higher = more signal;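 note: fluorescence read at 667 nm with signal to noise per printed feature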
[11] = cell viability in Huh7 cells, primary screen, cytotoxicity control for HCV replication inhibitor project, CellTiter-Glo luminescence, basal, 48 h (AID 1143); conditions: Huh7 HCV replicon, higher = more signal, called active from +8 up or from −8 down;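 note: Huh7 hepatoma cells carrying a hepatitis C replication reporter with no stimulus; test concentration not given here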
[12] = P. aeruginosa biofilm formation inhibitors, primary screen, PAO1 strain, BacTiter-Glo luminescence, LB-PBS (AID 1144); conditions: 12 h, higher = more signal
[13] = CREB reporter modulators without forskolin, primary screen, cell-based, PC12, CRE-LacZ reporter, unstimulated (AID 1145); conditions: no forskolin, luminescence, 4.5 h, higher = more signal, called active from +8 up or from −8 down
[14] = CREB reporter modulators under forskolin, primary screen, cell-based, PC12, CRE-LacZ reporter, forskolin-stimulated (AID 1146); conditions: luminescence, 4.5 h, higher = more signal, called active from +8 up or from −8 down;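 note: PC12 cells with 6xCRE LacZ reporter stimulated by forskolin 10 µM; beta-galactosidase reporter signal reflecting CREB driven transcription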
[15] = biological target: Streptavidin (Streptomyces avidinii) (UniProt P22629); test: streptavidin binders on small-molecule microarray, primary screen, artefact control for SMM compound annotation, biophysical, 635/667 nm fluorescence (AID 1147); conditions: streptavidin binding, higher = more signal;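 note: signal reflects streptavidin binding to arrayed compounds as a control protein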
Chain of Streptavidin (Streptomyces avidinii) (P22629 whole entry, looked up): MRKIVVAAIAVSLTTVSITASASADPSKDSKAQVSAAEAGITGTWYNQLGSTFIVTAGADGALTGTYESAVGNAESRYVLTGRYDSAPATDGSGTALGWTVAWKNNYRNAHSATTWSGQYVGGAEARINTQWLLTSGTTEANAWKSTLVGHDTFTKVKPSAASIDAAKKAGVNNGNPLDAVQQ

[16] = small-molecule binders of probe aInhba, primary screen, biochemical, small-molecule microarray, 635/667 nm fluorescence (AID 1148); conditions: higher = more signal;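 note: score merges 667nm spot fluorescence with signal-to-noise for antibody binding to printed compounds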
Torsin-1A (Homo sapiens) [17] = biological target: Torsin-1A (Homo sapiens) (UniProt O14656); test: torsin A binders from cell lysate, primary screen, small-molecule microarray, wild-type, 635/667 nm (AID 1149); conditions: COS7 hTOR1A-WT lysate, 635 nm fluorescence, higher = more signal
Chain of Torsin-1A (Homo sapiens) (O14656 whole entry, looked up): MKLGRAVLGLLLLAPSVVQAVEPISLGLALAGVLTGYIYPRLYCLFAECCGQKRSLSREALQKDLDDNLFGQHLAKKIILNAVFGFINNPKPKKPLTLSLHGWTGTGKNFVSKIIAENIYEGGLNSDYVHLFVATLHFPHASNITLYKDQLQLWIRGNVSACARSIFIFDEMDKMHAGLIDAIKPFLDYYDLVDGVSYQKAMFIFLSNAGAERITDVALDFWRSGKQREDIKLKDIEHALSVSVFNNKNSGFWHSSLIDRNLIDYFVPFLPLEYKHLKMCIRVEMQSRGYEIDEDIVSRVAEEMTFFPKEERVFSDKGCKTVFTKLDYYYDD

Torsin-1A (Homo sapiens) [18] = biological target: Torsin-1A (Homo sapiens) (UniProt O14656); test: small-molecule binders of mutant TOR1A in lysate, primary screen, cell lysate, small-molecule microarray, COS7 lysate, 635/667 nm fluorescence (AID 1150); conditions: COS7 hTOR1A mutant lysate, 635 nm fluorescence, higher = more signal;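 note: score pools 667 nm emission and signal to noise measuring lysate protein binding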
[19] = test system: Sonic hedgehog protein (Shh); test: small-molecule binders of Shh protein, primary screen, biochemical, small-molecule microarray, 635/667 nm fluorescence (AID 1151); conditions: small-molecule microarray binding, 635 nm fluorescence; higher = more signal;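 note: Shh protein binding to compounds spotted on small-molecule microarray slides; score combines spot fluorescence intensity with signal-to-noise across triplicate slides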

SMILES	composite z-score [1]	composite z-score [2]	composite z-score [3]	composite z-score [4]	composite z-score [5]	composite z-score [6]	z-score [7]	composite z-score (Lefty1)	composite z-score [8]	z-score [9]	composite z-score [10]	z-score [11]	z-score [12]	z-score [13]	z-score [14]	composite z-score [15]	composite z-score [16]	composite z-score (Torsin-1A (Homo sapiens) [17])	composite z-score (Torsin-1A (Homo sapiens) [18])	composite z-score [19]
COc1cc(CO)cc(I)c1O[C@H]1C=C(C(=O)NCCO)C[C@@H](N(C(=O)c2cc3ccccc3oc2=O)C2CCCCCC2)[C@@H]1O	0.0786	-0.832	-0.314	0.138	0.625	1.32	-1.79	0.803	0.972	0.93 (inactive)	0.021	-2.46 (inactive)	-0.269 (inactive)	-0.153 (inactive)	-0.94 (inactive)	0.0378	-0.157	-0.113	0.347	1.33
C=C(CCCC)/C(=C/C[C@H](OC(C)=O)c1ccccc1OCCO)c1cnc2ccccc2c1	0.528	0.545	-0.0464	-0.128	0.891	0.481	1.76	0.861	0.664	-0.895 (inactive)	0.382	-1.45 (inactive)	0.489 (inactive)	4.07 (inactive)	0.55 (inactive)	0.36	-0.157	0.0711	0.878	1.49
C#CCN(C/C=C/c1ccccc1)[C@H](CO)c1ccccc1	-0.429	0.168	-0.0352	-0.213	0.495	0.444	-1.38	0.968	0.241	0.616 (inactive)	0.325	-3.79 (inactive)	-0.192 (inactive)	1.65 (inactive)	-0.121 (inactive)	0.41	-0.103	0.25	0.294	0.743
COCCCNC(=O)[C@@]1(CCS(=O)(=O)c2ccccc2)N=C(c2ccc(OCCCO)cc2)O[C@H]1c1ccccc1N=[N+]=[N-]	0.328	1.25	-0.0191	1.02	1.3	0.786	-0.341	1.27	1.01	-8.3 (active)	1.04	-5.54 (inactive)	-0.372 (inactive)	0.0451 (inactive)	-1.15 (inactive)	0.985	0.467	0.765	1.49	1.72
C=CCC(OC(C)=O)[C@@H]1[C@@H](N(Cc2ccc(-c3cccc(C(F)(F)F)c3)o2)C(=O)Cc2ccc(OC)cc2)c2cc(OCCCO)ccc2N1C(=O)c1ccc2ccccc2c1 (stereo not given in full)	-0.448	-0.811	-0.198	-1	0.776	-0.522	-0.322	0.199	-0.145	0.535 (inactive)	-0.301	-1.54 (inactive)	-1 (inactive)	-0.0247 (inactive)	1.52 (inactive)	-0.445	-0.128	-2.27	0.168	0.804
O=C1NC(=O)C2C1C=CC(C(O)c1ccc(I)cc1)N2Nc1ccccn1 (stereo not given)	2.1	0.134	0.675	0.791	0.367	-0.109	-0.279	-0.19	1.23	-0.759 (inactive)	-0.0488	0.886 (inactive)	-0.833 (inactive)	0.636 (inactive)	0.0542 (inactive)	0.242	-0.0216	0.282	0.239	-0.0484
O=C(CS)NCCCCCNC(=O)[C@H]1C[C@H]2C(=O)NCC(=O)N2[C@H]1c1ccc(O)cc1	-0.0453	-1.16	-0.437	-3.23	-0.0739	0.258	-0.0966	0.0911	-0.125	0.612 (inactive)	-0.55	-0.173 (inactive)	-0.196 (inactive)	-1.49 (inactive)	-0.684 (inactive)	-1.11	-0.264	-0.518	0.113	0.0174
COC(=O)[C@@]1(Cc2ccccc2)[C@H]2c3cc(C(=O)N(C)C)n(CCc4c[nH]c5ccc(O)cc45)c3C[C@H]2CN1C(=O)c1ccccc1	1.53	1.23	0.772	-0.0969	1.35	-0.0235	-0.409	0.171	0.173	-2.82 (inactive)	0.0434	-1.51 (inactive)	0.562 (inactive)	0.0041 (inactive)	0.1 (inactive)	0.0497	0.0878	-0.343	0.604	0.647
COC(=O)C(CC#Cc1ccc2c(c1)[C@]1(C(=O)N2)[C@H](c2ccc(O)cc2)N2[C@H](c3ccccc3)[C@H](c3ccccc3)OC(=O)[C@H]2[C@@H]1C(=O)N1CCN(c2ncccn2)CC1)C(=O)OC	3.29	1.23	0.809	0.975	0.771	0.208	-0.35	0.162	1.2	-0.078 (inactive)	0.131	-2.25 (inactive)	-1.08 (inactive)	-0.644 (inactive)	-0.0048 (inactive)	0.709	0.313	0.131	0.338	0.618
COc1ccc(NN2C(C(O)c3ccc(N(C)C)cc3)C=CC3C(=O)N(C4CCCCC4)C(=O)C32)cc1 (stereo not given)	1.64	1.22	0.465	0.941	0.731	-0.24	-0.165	0.27	0.667	0.557 (inactive)	0.66	-0.759 (inactive)	-0.805 (inactive)	-0.583 (inactive)	-0.249 (inactive)	1.46	0.346	0.0944	1.11	0.0202
